Pf Dd2 inh = inhibitors of Plasmodium falciparum Dd2 growth | P. falciparum Dd2 growth, SYBR Green, 72 h | Potency, µM (top dose mostly 28.9 µM), hits mostly inhibitors | actives 4.3% (n = 120,000) | AID 1347417; active = well fitted inhibition curve with a large enough effect; note: nearly all actives have a fitted effect of over 65% in size
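Infected erythrocytes (Dd2, 0.3% parasitemia, 2.5% hematocrit final) are added to compound in RPMI-1640/Albumax II medium, grown 72 h at 37C in low oxygen, then lysed with saponin/Triton-X containing SYBR Green and read by fluorescence.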
Of the large screens only hits and unclear results are named; the others gave an inactive call. This excerpt belongs to a sample that is enriched for hits.

Cn1cnc(S(=O)(=O)N2CCCC(c3[nH]ccc3C(N)=O)C2)c1 (configuration not stated)	none
CC[C@H]1CN2CC[C@H]1C[C@@H]2CNC(=O)Nc1cccc(C#N)c1	none
Cc1cc(C)c2c(=O)c3c(oc2c1)C(=O)N(Cc1ccco1)C3c1ccc(F)cc1 (configuration not stated)	none
CN1[C@@H](CCC(=O)N2CCN(c3ccccc3)CC2)CNC(=O)[C@@H]2[C@H]1CCN2Cc1ccccc1	none
Cc1ccc(CSc2oc(-c3cccs3)nc2S(=O)(=O)c2ccccc2)cc1	none
CC1CCN(C(=O)c2cnn(-c3ccc(Cl)cc3)c2C2CCN(C(=O)OC(C)(C)C)CC2)CC1	none
COc1ccc2cc1Nc1ccc(cc1)C[C@H](NCc1ccc(C)o1)C(=O)N(C)[C@@H](C(=O)NCc1ccccc1)C2	Pf Dd2 inh 0.89µM
CC(=O)NCC(=O)N1CCCC(n2cc(-c3nc(-c4ccccc4)no3)nn2)C1 (configuration not stated)	none
COc1ccccc1-c1ccc2ncc(Nc3cccc(N[S+](C)(=O)[O-])c3)n2n1	none
CCn1ccnc1CN1CCN(C2CCCCC2)C(CCO)C1 (configuration not stated)	none
COc1ccc(CN2CCN(CC(N)=O)CC2CCO)c(F)c1 (configuration not stated)	none
COc1ccc(CCC(=O)N2CCCC2c2nc(C3CCOCC3)no2)cc1 (configuration not stated)	none
CC(C)(C)c1cnc([C@@H]2COCCN2Cc2ccccc2O)[nH]1	Pf Dd2 inh 2µM
Cc1ccc2nc(-c3ccc(O)cc3)c(Nc3ccc4c(c3)OCCO4)n2c1	none
O=C(Cc1ccc(F)cc1)N1CCC(c2nc3c(nnn3Cc3ccc(Cl)cc3)c(=O)[nH]2)CC1	Pf Dd2 inh 14µM
Fc1cccc(CN2CCNc3cc(Nc4ccccc4)ncc3C2)c1	none
O=C(c1cc(F)cc(F)c1)N1CC(c2nc(CCc3ccccc3)no2)C1	none
CC(=O)N1CCC(C(=O)N2CC(c3ccccc3)C(C)(C)C2)CC1 (configuration not stated)	none
COc1ccc(C(CC(=O)NCc2ccccc2)c2c[nH]c3ccccc23)cc1OC (configuration not stated)	none
CCCCOc1ccccc1C1CC(=O)Nc2ccc3ccccc3c21 (configuration not stated)	Pf Dd2 inh 14.1µM
COC(=O)c1ccc(OCC2c3cc(OC)c(OC)cc3CCN2C(=O)COc2ccc(Cl)cc2)cc1 (configuration not stated)	Pf Dd2 inh 10µM
COc1ccc(Nc2cnc3ccc(-c4ccc(OC)c(OC)c4)nn23)cc1OC	none
CC1CCC2(CC1)NC(=O)N(CC(=O)Nc1ccc(Br)cc1F)C2=O (configuration not stated)	none
Cc1noc(C)c1CCC(=O)NC1CCCc2c1[nH]c1ccc(F)cc21 (configuration not stated)	Pf Dd2 inh 11µM
CC(=O)Nc1ccc(-c2c(-c3cccc(C)c3)nn(-c3ccc(F)cc3)c2OC(C)=O)cc1	none
Cc1ccc(NC(=O)c2cc3n(n2)CC(c2ccc(Cl)cc2)OC3)cc1F (configuration not stated)	none
O=C1c2c(nc(CNc3ccc(F)cc3)n2Cc2ccccc2)NCCN1CCN1CCCCC1	none
Cc1ccc2nc(-c3ccccc3O)c(Nc3ccccc3C)n2c1	Pf Dd2 inh 1.4µM
O=C(NCCn1ccn2nc(-c3ccc(F)cc3)cc2c1=O)c1ccc(F)c(Cl)c1	none
O=C(Cn1nc2c(cc1=O)CCCCC2)N1CCN(Cc2ccc3c(c2)OCO3)CC1	none
Cc1ccc(C2CCN(C(=O)c3cnn(-c4cccc(Cl)c4)c3C3CCN(C(=O)OC(C)(C)C)CC3)C2)cc1 (configuration not stated)	Pf Dd2 inh 4.5µM
COc1ccccc1CCC(=O)N1c2ccccc2CC1c1nc(C2CC2)no1 (configuration not stated)	none
O=C(COc1ccccc1)N1CCOC[C@H](Oc2ccccc2)C1	none
Cc1ccc(-n2ncc(C(=O)Nc3ccc4c(c3)OCCO4)c2C2CCN(C(=O)OC(C)(C)C)CC2)cc1	none
CCOc1ccc(-c2cn3c(n2)sc2cc(C(=O)NCCCN4CCCCC4)ccc23)cc1	Pf Dd2 inh 2.5µM
COc1ccc(CC(=O)Nc2c(C(=O)N3CCN(c4ccccc4F)CC3)oc3ccccc23)cc1OC	Pf Dd2 inh 11µM
CCCN1CCN(CCCNC(=O)c2ccc3c(c2)sc2nc(-c4ccc(OCC)cc4)cn23)CC1	Pf Dd2 inh 1.3µM
Cc1ccc(-c2nnc(C3CN(C(=O)c4ccoc4)CC34CCOCC4)o2)cc1 (configuration not stated)	none
Cc1ccc(C(CC(=O)N2CCc3ccccc3C2)c2cn(C)c3ccccc23)cc1 (configuration not stated)	none
CC(NC(=O)c1ccc(OC2CCN(S(=O)(=O)N(C)C)CC2)cc1)c1ccc(F)cc1 (configuration not stated)	none
CC(C)Cc1cc(C[C@@H]2C[C@H](NC3CCOCC3)C2(C)C)no1	none
CN1CCN(C2(CNC(=O)c3ccc(C(C)(C)C)cc3)CCCCC2)CC1	none
Cc1cccc(Cn2nnc3c(=O)[nH]c(C4CCN(C(=O)c5ccccc5F)CC4)nc32)c1	none
